Results on 14 compounds are retold here after PubChem BioAssay.

Test [1] in a line: inhibitors of TNFa-induced NFkB p65 translocation, primary screen, imaging, HUVEC, MLSMR starter and 10KST1 sets (AID 438;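 active means inhibition above 20% together with a positive visual image hit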;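 further: compound added about 3h40 before a 20 min TNFalpha stimulation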;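 on inhibition: signal is the nuclear over cytoplasmic p65 intensity ratio per well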). Particulars: HUVEC TNFa-induced p65 nuclear translocation; cell count: measured here: nuclei count (cytotoxicity indicator), at 2.08 µM; inhibition: at 2 µM, stronger effect = higher value, 0% TNFa-plus-vehicle, 100% no-TNFa wells.
Test [2] can be described thus: inhibitors of mutant huntingtin aggregation, primary screen, imaging, exon1htt(103Q)mCFP cells, high-content imaging (AID 483;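 active means visual image review flags a hit and inhibition of aggregation exceeds 20%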;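 further: compound exposure lasted 3 days before fixation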;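 on nuclei count: percent of the per-plate median nuclei count of sample wells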). Particulars: exon1htt(103Q)mCFP cell line, aggregate imaging, at 2 µM; inhibition of aggregation: stronger effect = higher value; nuclei count: measured here: cell count, toxicity.
Test [3] can be described thus: inhibitors of E-selectin induction by TNFa, primary screen, imaging, HUVEC, immunofluorescence, MLSMR starter and 10KST1 sets (AID 487;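 active means visually confirmed hit in the image check and inhibition above 20%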;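 on inhibition: signal is fraction of cell area covered by stained E-selectin grains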;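 on nuclei count: 100% = median nuclei count of all wells on the same plate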). Particulars: HUVEC TNFalpha-induced E-selectin immunofluorescence imaging, at 2 µM; inhibition: stronger effect = higher value; nuclei count: measured here: cell number, toxicity.
For test [4], the target named is Voltage-gated potassium channel subunit beta-2 (Rattus norvegicus) (UniProt P62483). Briefly: KvBeta enzyme negative modulators, primary screen, biochemical, NADPH fluorescence (AID 622;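 active means fluorescence slope higher than the sample average by over 3 SD, cut at about -0.22 in these data, passing the limit was not always enough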;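 further: slope of raw intensity against log time taken from 70 to 1610 s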). Particulars: recombinant KvBeta, 4-cyanobenzaldehyde reduction, at 10 µM, stronger effect = higher value.
Chain of Voltage-gated potassium channel subunit beta-2 (Rattus norvegicus) (P62483 whole entry, looked up): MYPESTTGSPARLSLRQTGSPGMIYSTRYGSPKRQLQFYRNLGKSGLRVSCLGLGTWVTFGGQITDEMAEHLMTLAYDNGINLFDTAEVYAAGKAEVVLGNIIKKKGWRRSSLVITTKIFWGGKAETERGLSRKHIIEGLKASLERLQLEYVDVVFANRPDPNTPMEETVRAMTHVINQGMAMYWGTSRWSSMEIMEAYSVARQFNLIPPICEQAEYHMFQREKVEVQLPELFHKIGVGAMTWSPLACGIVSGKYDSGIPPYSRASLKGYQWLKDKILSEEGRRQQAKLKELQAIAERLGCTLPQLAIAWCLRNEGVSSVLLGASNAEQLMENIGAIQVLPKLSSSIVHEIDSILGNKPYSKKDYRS
Test [5] has the same target. Briefly: KvBeta positive modulators, primary screen, biochemical, NADPH fluorescence (AID 623;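 active means NADPH fluorescence slope more negative than the mean of all samples by about 3 SD, 99.7% confidence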;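 further: fluorescence intensity change per second fitted from 20 to 320 s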). Particulars: Recombinant KvBeta, NADPH fluorescence decrease slope, 10 min; at 10 µM; stronger effect = lower value.
The target of test [6] is Alpha-2C adrenergic receptor (Homo sapiens) (UniProt P18825). Briefly: modulators of alpha2C/GIRK thallium flux, primary screen, cell-based, HEK293 alpha2C/GIRK1/2 (AID 624;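 active means fluorescence slope after compound addition differing from the mean of all screened samples at 99.7% confidence, in either direction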;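 further: slope of fluorescence ratio to pre-addition baseline per second over 15 to 24 s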). Particulars: thallium flux BTC fluorescence, at 10 µM, actives lie on both sides.
Chain of Alpha-2C adrenergic receptor (Homo sapiens) (P18825 whole entry, looked up): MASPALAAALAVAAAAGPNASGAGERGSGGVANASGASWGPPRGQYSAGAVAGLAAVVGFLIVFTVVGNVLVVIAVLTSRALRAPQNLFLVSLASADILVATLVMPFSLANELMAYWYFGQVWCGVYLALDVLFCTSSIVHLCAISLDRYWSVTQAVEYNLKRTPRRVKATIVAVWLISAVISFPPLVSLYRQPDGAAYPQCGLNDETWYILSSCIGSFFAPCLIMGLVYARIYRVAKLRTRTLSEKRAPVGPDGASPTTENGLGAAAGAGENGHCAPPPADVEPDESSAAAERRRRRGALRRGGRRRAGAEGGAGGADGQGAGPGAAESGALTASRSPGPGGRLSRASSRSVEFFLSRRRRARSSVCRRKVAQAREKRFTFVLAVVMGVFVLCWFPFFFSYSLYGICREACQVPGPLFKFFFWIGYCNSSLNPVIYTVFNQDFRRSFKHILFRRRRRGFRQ
Test [7] in a line: inhibitors of Sendai virus-induced IRF3 signaling, primary screen, TLR/RLR signaling modifier project, cell-based, Sendai virus stimulus, luciferase, 10K MLSCN set (AID 602276).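 Further: firefly luciferase from ISG56 promoter only with Renilla not read in this screen; 0% = Sendai virus plus DMSO and 100% = medium plus DMSO without virus.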 Particulars: HEK293 RL24 IRF3 luciferase reporter, at 10 µM, stronger effect = higher value.
Test [8] is described as follows: inhibitors of poly I:C-induced TLR3 signaling, primary screen, cell-based, poly I:C stimulus, luciferase, 10K MLSCN set (AID 602277;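 active means inhibition of the reporter signal at or above 50%; inactive means inhibition below 50%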). Particulars: HEK293-TLR3 RL24 IRF3 luciferase reporter, at 10 µM, stronger effect = higher value.

Activity calls are given as the source filed them.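 How the source made its calls, unless noted: active means inhibition at or above 50% at 10 µM; inactive means inhibition below 50%.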

For the compound `Cc1ccc(S(=O)(=O)NCC(=O)N(CC(=O)NCc2ccccc2)CC2CCCO2)cc1` (centres undefined), the cell count in test [1] was found to be 341. Besides, the inhibition in test [1] is -16.5% (inactive); in test [3], -31.2% (inactive); in test [7] it was 12.2% (inactive); in test [8] it was 15.3% (inactive). The inhibition of aggregation in test [2] was 14.8% (inactive). Further, the nuclei count in test [2] worked out at 107%; in test [3], 170%. Also, in test [4], the fluorescence slope is -0.599 (inactive). Besides, in test [5], the NADPH fluorescence slope was 1.2e-05 (inactive). For the same compound, the slope in test [6] was 0.00602 (inactive).
Consider `Cc1oc(C(=O)O)cc1CSCc1cc(C(=O)O)c(C)o1`, for which, in test [1], the cell count came out at 403. Moreover, the inhibition is -9.3% (inactive) in test [1], -15.5% (inactive) in test [3], -20.7% (inactive) in test [7] and -5.67% (inactive) in test [8]. The inhibition of aggregation in test [2] was -21.1% (inactive). The nuclei count in test [2] was found to be 102%; in test [3] it was 118%. The fluorescence slope in test [4] is -0.508 (inactive). In addition, the NADPH fluorescence slope in test [5] is 3.2e-05 (inactive). Besides, the slope in test [6] is 0.00721 (inactive).
On to `COc1cc(C(=O)Nc2cc(C)ccn2)cc(OC)c1OC`, for which the cell count in test [1] amounted to 298. The inhibition was -1.9% (inactive) in test [1], -87% (inactive) in test [3], -4.57% (inactive) in test [7] and 7.2% (inactive) in test [8]. Moreover, the inhibition of aggregation in test [2] was 4.3% (inactive). Besides, the nuclei count in test [2] is 98.4%; in test [3], 113%. In test [4], the fluorescence slope was -0.472 (inactive). In addition, the NADPH fluorescence slope in test [5] was 3.1e-06 (inactive). The slope in test [6] is 0.00568 (inactive).
As for `COc1ccc(CCNC(=O)c2ccncc2)cc1OC`, the cell count in test [1] was found to be 162. Besides, the inhibition in test [1] is -18.8% (inactive); in test [3], 11.2% (inactive); in test [7], 17.7% (inactive); in test [8] it was 19.9% (inactive). In test [2], the inhibition of aggregation is 10.4% (inactive). For the same compound, the nuclei count worked out at 95.7% in test [2] and 90% in test [3]. Moreover, the fluorescence slope in test [4] is -0.499 (inactive). The NADPH fluorescence slope in test [5] is -4.1e-05 (inactive). Also, the slope in test [6] is 0.00561 (inactive).
Regarding `Cc1ccccc1C(=O)NC1CCN(Cc2nnnn2CCc2ccccc2)CC1`, the cell count in test [1] came to 597. Moreover, the inhibition in test [1] was -10.4% (inactive); in test [3], 0.8% (inactive); in test [7] it was 5.02% (inactive); in test [8], 33.8% (inactive). The inhibition of aggregation in test [2] was -10.6% (inactive). Further, the nuclei count in test [2] came to 107%; in test [3] it was 102%. Also, the fluorescence slope in test [4] was -0.491 (inactive). For the same compound, the NADPH fluorescence slope in test [5] was -3.4e-05 (inactive). Moreover, the slope in test [6] is 0.0062 (inactive).
With `Cc1cnc(SCCc2ccncc2)nc1C`, in test [1], the cell count is 650. The inhibition in test [1] was -17% (inactive); in test [3], -103% (inactive); in test [7], 6.48% (inactive); in test [8], -3.71% (inactive). In addition, the inhibition of aggregation in test [2] is -22.1% (inactive). In addition, the nuclei count in test [2] was 116%; in test [3], 101%. In test [4], the fluorescence slope is -0.278 (inactive). Also, in test [5], the NADPH fluorescence slope was -1.1e-05 (inactive). For the same compound, the slope in test [6] is 0.00606 (inactive).
On to `CC(=O)c1ccccc1NS(=O)(=O)c1c(C)nn(-c2ccccc2)c1C`, for which the cell count in test [1] worked out at 580. The inhibition in test [1] is -2.4% (inactive); in test [3] it was -74.1% (inactive); in test [7], -4.38% (inactive); in test [8] it was 98.9% (active). Moreover, in test [2], the inhibition of aggregation is 2.3% (inactive). Further, the nuclei count was found to be 113% in test [2] and 92.7% in test [3]. The fluorescence slope in test [4] was -0.308 (inactive). For the same compound, in test [5], the NADPH fluorescence slope is -5e-05 (inactive). The slope in test [6] was 0.00448 (inactive).
As for `O=C(CSc1nnc(-c2c[nH]c3ccccc23)o1)N(Cc1ccccc1)c1ccc(F)cc1`, the cell count in test [1] is 295. The inhibition is -6.1% (inactive) in test [1], -20.3% (inactive) in test [3], -15.4% (inactive) in test [7] and -35.1% (inactive) in test [8]. Besides, the inhibition of aggregation in test [2] was 1% (inactive). The nuclei count in test [2] was 95.3%; in test [3], 119%. Further, the fluorescence slope in test [4] is -0.6 (inactive). Also, in test [5], the NADPH fluorescence slope was -2.1e-05 (inactive). In addition, the slope in test [6] is 0.00713 (inactive).
`CCOC(=O)/C(C#N)=C(/C)c1ccc(OC)cc1`: the cell count in test [1] was found to be 323. The inhibition in test [1] is -9.6% (inactive); in test [3], -50.1% (inactive); in test [7] it was 5.07% (inactive); in test [8], -13.7% (inactive). In addition, the inhibition of aggregation in test [2] is -28.9% (inactive). Besides, the nuclei count in test [2] and in test [3] was 120% throughout. The fluorescence slope in test [4] is -0.515 (inactive). Moreover, the NADPH fluorescence slope in test [5] is -4.3e-06 (inactive). Also, the slope in test [6] is 0.00405 (inactive).
For `CN1/C(=C\C(=O)Nc2cccnc2)c2ccccc2CC1(C)C`, the cell count in test [1] was 360. The inhibition was -5% (inactive) in test [1], -31.3% (inactive) in test [3], 18.7% (inactive) in test [7] and 19.4% (inactive) in test [8]. Besides, the inhibition of aggregation in test [2] was -8.4% (inactive). For the same compound, the nuclei count came to 91.1% in test [2] and 117% in test [3]. For the same compound, the fluorescence slope in test [4] is -0.401 (inactive). The NADPH fluorescence slope in test [5] is -4.2e-05 (inactive). Further, the slope in test [6] is 0.00677 (inactive).
Regarding `CCNCC(O)COCC(O)CNCC` (centres undefined), the cell count in test [1] stood at 493. Also, the inhibition in test [1] is -5.5% (inactive); in test [3], 4.5% (inactive); in test [7] it was 13.1% (inactive); in test [8], 21.4% (inactive). The inhibition of aggregation in test [2] is -14.4% (inactive). The values for the nuclei count in test [2] and in test [3] were 84.2% and 117%, respectively. For the same compound, the fluorescence slope in test [4] was -0.256 (inactive). In test [5], the NADPH fluorescence slope is 8.5e-06 (inactive). Further, the slope in test [6] is 0.0061 (inactive).
For the compound `Cc1ccc(S(=O)(=O)N2C(=O)CCC2C(=O)Nc2ccc3c(c2)OCCO3)cc1` (centres undefined), the cell count in test [1] was found to be 430. Also, the inhibition in test [1] is 3.8% (inactive); in test [3], -32.2% (inactive); in test [7] it was 10.3% (inactive); in test [8], 27.4% (inactive). In test [2], the inhibition of aggregation was -9.4% (inactive). The values for the nuclei count in test [2] and in test [3] were 101% and 102%, respectively. Moreover, the fluorescence slope in test [4] is -0.446 (inactive). The NADPH fluorescence slope in test [5] is -2.2e-05 (inactive). Further, the slope in test [6] was 0.00315 (inactive).
As for `CN(C)c1oc(-c2ccccc2Cl)nc1C#N`, the cell count in test [1] amounted to 302. Moreover, the inhibition in test [1] was 4.3% (inactive); in test [3] it was 6% (inactive); in test [7], 6.71% (inactive); in test [8] it was -0.158% (inactive). Moreover, the inhibition of aggregation in test [2] is -4.3% (inactive). The nuclei count stood at 90.7% in test [2] and 109% in test [3]. The fluorescence slope in test [4] is -0.433 (inactive). Also, the NADPH fluorescence slope in test [5] is -0.000102 (inactive). For the same compound, the slope in test [6] is 0.00458 (inactive).
On to `O=c1oc2ccccc2c2c1ncn2-c1ccccc1`, for which the cell count in test [1] was 375. Also, the inhibition in test [1] was 0% (inactive); in test [3], -9.9% (inactive); in test [7] it was 16.7% (inactive); in test [8] it was 27.6% (inactive). In test [2], the inhibition of aggregation was -20.2% (inactive). Also, the nuclei count in test [2] is 113%; in test [3], 114%. Also, in test [4], the fluorescence slope is -0.45 (inactive). The NADPH fluorescence slope in test [5] was 7.5e-05 (inactive). In test [6], the slope is 0.00569 (inactive).
